According to PubChem BioAssay AID2427 (National Center for Advancing Translational Sciences (NCATS), 2010):
Calls of active or inactive are those of the source.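 Rule for the calls: active = melting temperature shift above 3 C; inconclusive = shift above 1 C but not above 3 C; inactive = the rest.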

What follows are compounds tested against 15-hydroxyprostaglandin dehydrogenase [NAD(+)] (Homo sapiens) (UniProt P15428) (assay: Thermal Shift Assay for Inhibitors of HPGD (15-Hydroxyprostaglandin Dehydrogenase)). Settings: Recombinant HPGD thermal shift, SYPRO orange DSF, at 250 µM, stronger effect = higher value.
15-hydroxyprostaglandin dehydrogenase [NAD(+)] (Homo sapiens), sequence (P15428 whole entry, looked up): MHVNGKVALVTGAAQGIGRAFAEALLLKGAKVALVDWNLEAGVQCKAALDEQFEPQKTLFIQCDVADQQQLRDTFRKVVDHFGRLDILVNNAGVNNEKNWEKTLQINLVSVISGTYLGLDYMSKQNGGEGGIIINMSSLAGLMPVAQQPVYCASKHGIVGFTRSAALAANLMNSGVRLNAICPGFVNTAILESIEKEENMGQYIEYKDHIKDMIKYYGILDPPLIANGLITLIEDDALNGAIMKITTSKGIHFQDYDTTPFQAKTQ
Procedure: Assay Overview: Human 15-Hydroxyprostaglandin dehydrogenase (HPGD) catalyzes the inactivation of prostaglandin E2, and plays a major role in cancer biology by antagonizing the oncogenic potential of cyclooxygenase type 2 (COX2). Studies to assess the stability of human 15-PGDH in presence of compounds was performed as described (Niesen et al., 2007) with variations. References 1. Myung SJ, Rerko RM, Yan M, Platzer P, Guda K, Dotson A, Lawrence E, Dannenberg AJ, Lovgren AK, Luo G, Pretlow TP, Newman RA, Willis J, Dawson D, Markowitz SD. 15-Hydroxyprostaglandin dehydrogenase is an in vivo suppressor of colon tumorigenesis. Proc Natl Acad Sci U S A. 2006 Aug 8;103(32):12098-102. 2. Yan M, Rerko RM, Platzer P, Dawson D, Willis J, Tong M, Lawrence E, Lutterbaugh J, Lu S, Willson JK, Luo G, Hensold J, Tai HH, Wilson K, Markowitz SD. 15-Hydroxyprostaglandin dehydrogenase, a COX-2 oncogene antagonist, is a TGF-beta-induced suppressor of human gastrointestinal cancers. Proc Natl Acad Sci U S A. 2004 Dec 14;101(50):17468-73. 3. Yang L, Amann JM, Kikuchi T, Porta R, Guix M, Gonzalez A, Park KH, Billheimer D, Arteaga CL, Tai HH, Dubois R, Carbone DP, Johnson DH. Inhibition of Epidermal Growth Factor Receptor Signaling Elevates 15-Hydroxyprostaglandin Dehydrogenase in Non-Small-Cell Lung Cancer. Cancer Res. 2007 Jun 15;67(12):5587-5593. 4. Niesen FH, Berglund H, Vedadi M: The use of differential scanning fluorimetry to detect ligand interactions that promote protein stability. Nature protocols 2007; 2:2212-2221 NIH Chemical Genomics Center [NCGC] Structural Genomics Consortium [SGC]
HPGD was diluted to a final assay concentration of 1 uM in 100 mM Tris buffer, pH 8.0, containing 0.01% Tween-20 and 1:1000 SYPRO orange dye. The final assay volume is 10 ul, with or without 200 uM of either NAD+ or NADH. Compounds were added 1:5 from appropriate stock solutions in 10% (v/v) DMSO to comprise either 50 or 250 uM final concentrations. Heat denaturation curves were recorded using a RT-PCR instrument (Mx3005p, Agilent) applying a temperature gradient of 2 degree C/min. Analysis of the data was performed using DSF Analysis vers. 2.5 (ftp://ftp.sgc.ox.ac.uk/pub/biophysics) and Prism 5.0 (GraphPad Software, Inc.)

Structure (SMILES) | thermal shift (delta Tm)
Cc1ccc(-c2n[nH]c(=S)n2/N=C/C=C\c2ccccc2[N+](=O)[O-])cc1 | 4.5 C (active)
Cc1ccccc1CSc1nc2ccccc2c(=O)[nH]1 | 6.1 C (active)
Cc1cccc(-n2cnc3cc(C(=O)N4CCCCC4)ccc32)c1 | 7.3 C (active)
O=C(CSc1nc2ncc(Br)cc2[nH]1)c1cccc([N+](=O)[O-])c1 | 6.9 C (active)
COCCNC(=O)C1CCC(Cn2c(=S)[nH]c3ccccc3c2=O)CC1 (stereo not given) | 3.7 C (active)
CCN(CC)C(=O)c1sc2nc(-c3cccs3)cc(-c3ccc(Cl)cc3)c2c1N | 0.9 C (inactive)
Cc1cc(-c2nnc3n2CCCCC3)c(C)n1-c1ccccc1 | 5 C (active)
O=C(CSc1nc(-c2ccccc2)nn1C(=O)c1ccccc1)Nc1cccc([N+](=O)[O-])c1 | 4 C (active)
Fc1ccccc1CSc1nc2ncc(Br)cc2[nH]1 | 7.6 C (active)
O=C(c1ccc2c(c1)OCCO2)N1CCCCC1 | 3.5 C (active)
O=C(C1CCC(Cn2c(=S)[nH]c3ccccc3c2=O)CC1)N1CCOCC1 (stereo not given) | 6 C (active)
Cc1ccc(C)c(Cn2nnc3c(=O)[nH]c(C(=O)NCc4ccco4)nc32)c1 | 7.5 C (active)
O=c1[nH]c(SCc2ccccc2Cl)nc2c1CCC2 | 9.2 C (active)
O=C(c1ccc2c(c1)OCO2)N1CCc2ccccc2C1 | 3.3 C (active)
COCCNC(=O)c1nc2c(nnn2Cc2cc(C)ccc2C)c(=O)[nH]1 | 8.9 C (active)
COc1ccc(-c2cc(C(F)(F)F)n3nc(C(=O)N4CCCCC4)cc3n2)cc1OC | 3.9 C (active)
CC1CCCN(C(=O)c2ccc(COc3ccccc3Br)cc2)C1 (stereo not given) | 3.8 C (active)
O=C(c1ccc(COc2ccccc2Br)cc1)N1CCCCC1 | 7.1 C (active)
COc1ccc2cc(C(=O)N3CCCCCC3)sc(=O)c2c1OC | 3.2 C (active)
O=C(CCc1ccc(Oc2cc([N+](=O)[O-])cc([N+](=O)[O-])c2)cc1)N1CCCCC1 | 3.1 C (active)

Same assay, conditions: Recombinant HPGD thermal shift, SYPRO orange DSF, measured here: delta Tm with NADH cofactor, at 250 µM, stronger effect = higher value

Structure (SMILES) | thermal shift (delta Tm) [C]
Cc1ccc(-c2n[nH]c(=S)n2/N=C/C=C\c2ccccc2[N+](=O)[O-])cc1 | 0.2
Cc1ccccc1CSc1nc2ccccc2c(=O)[nH]1 | 0.4
Cc1cccc(-n2cnc3cc(C(=O)N4CCCCC4)ccc32)c1 | 13.5
O=C(CSc1nc2ncc(Br)cc2[nH]1)c1cccc([N+](=O)[O-])c1 | 1.7
COCCNC(=O)C1CCC(Cn2c(=S)[nH]c3ccccc3c2=O)CC1 (stereo not given) | 4.7
CCN(CC)C(=O)c1sc2nc(-c3cccs3)cc(-c3ccc(Cl)cc3)c2c1N | 2.9
Cc1cc(-c2nnc3n2CCCCC3)c(C)n1-c1ccccc1 | 10.5
O=C(CSc1nc(-c2ccccc2)nn1C(=O)c1ccccc1)Nc1cccc([N+](=O)[O-])c1 | -7.6
Fc1ccccc1CSc1nc2ncc(Br)cc2[nH]1 | 1.5
O=C(c1ccc2c(c1)OCCO2)N1CCCCC1 | 7.8
O=C(C1CCC(Cn2c(=S)[nH]c3ccccc3c2=O)CC1)N1CCOCC1 (stereo not given) | 3.9
Cc1ccc(C)c(Cn2nnc3c(=O)[nH]c(C(=O)NCc4ccco4)nc32)c1 | 4.8
O=c1[nH]c(SCc2ccccc2Cl)nc2c1CCC2 | 1.6
O=C(c1ccc2c(c1)OCO2)N1CCc2ccccc2C1 | 4.4
COCCNC(=O)c1nc2c(nnn2Cc2cc(C)ccc2C)c(=O)[nH]1 | 6.6
COc1ccc(-c2cc(C(F)(F)F)n3nc(C(=O)N4CCCCC4)cc3n2)cc1OC | 9.6
CC1CCCN(C(=O)c2ccc(COc3ccccc3Br)cc2)C1 (stereo not given) | 10.6
O=C(c1ccc(COc2ccccc2Br)cc1)N1CCCCC1 | 10.6
COc1ccc2cc(C(=O)N3CCCCCC3)sc(=O)c2c1OC | 7.8
O=C(CCc1ccc(Oc2cc([N+](=O)[O-])cc([N+](=O)[O-])c2)cc1)N1CCCCC1 | 7.9
